An excerpt weighted towards active compounds, which were near 11% of everything screened.
G9a inh: qHTS Assay for Inhibitors of Histone Lysine Methyltransferase G9a; Potency, µM (top dose mostly 102 µM), hits mostly inhibitors; G9a H3K9 monomethylation, AlphaScreen, 2 h; Histone-lysine N-methyltransferase EHMT2 (Homo sapiens), Q96KQ7; 350,000 compounds, 8.8% hits; also: nearly all actives have a fitted effect of over 75% in size
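Methyltransferase reactions run at room temperature for 2 h (20 nM enzyme, 500 nM biotin-H3K9 peptide, 20 uM SAM) after a 15 min compound preincubation; product detected by AlphaScreen beads and anti-H3K9me1 antibody.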
PI5P4Ka inh: qHTS for Inhibitors of phosphatidylinositol 5-phosphate 4-kinase (PI5P4K); max response, %; Phosphatidylinositol 5-phosphate 4-kinase type-2 alpha (Homo sapiens), P48426; AID 652105, 2013; PI5P4Kalpha enzyme, ADP-Glo luminescence, 60 min; active compounds read low; 330,000 compounds, 1.2% hits; active = max response of -50% or lower; inconclusive = between -30% and -50%; inactive = -30% or higher; also: value at the top dose of about 77 µM
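Controls without substrate or without enzyme flank wells where PI5P4Kalpha converts substrate using 5 microM ATP (final). Incubation lasts 60 minutes at room temperature; ADP formed is read by ADP-Glo luminescence.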
BAZ2B inh: qHTS Assay for Inhibitors of BAZ2B; 360,000 compounds, 4.4% hits; Potency, µM (titrated, usually from 114 µM), most hits filed as inhibitors; AlphaScreen BAZ2B-H3K14Ac peptide displacement; also: nearly all actives have a fitted effect of over 60% in size
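Inhibition is scored as reduced AlphaScreen emission. The BAZ2B/b-H3(5-23)K14Ac complex (50 nM each) in PBS pH 7.4, 0.01% Tween-20 meets compound (up to 110 uM) for 30 min at RT before bead addition.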
HP1b binding inh: HTS for Inhibitors of HP1-beta Chromodomain Interactions with Methylated Histone Tails; AlphaScreen HP1-beta / biotin-H3K9me3 peptide binding; Potency, µM (top dose mostly 114 µM), actives largely listed as inhibitors; 390,000 compounds, 0.56% hits; AID 540317, 2011; also: nearly all actives have a fitted effect of over 70% in size
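AlphaScreen: HP1-beta (50 nM) preformed 30 min with biotin-H3(1-18)K9me3 peptide (50 nM) in PBS pH 7.4, 0.01% Tween-20. Compound added for 30 min at RT, then streptavidin donor/nickel chelate acceptor beads (10 ug/mL) for 30 min.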
L3MBTL1 block: qHTS Assay for the Inhibitors of L3MBTL1; AID 485360, 2010; 230,000 compounds, 0.66% hits; AlphaScreen L3MBTL1–H3K9me1 peptide binding; Potency, µM (series often up to 57.1 µM), actives largely listed as inhibitors; also: nearly all actives have a fitted effect of over 60% in size
Target sequence (Q9Y468 whole entry, looked up): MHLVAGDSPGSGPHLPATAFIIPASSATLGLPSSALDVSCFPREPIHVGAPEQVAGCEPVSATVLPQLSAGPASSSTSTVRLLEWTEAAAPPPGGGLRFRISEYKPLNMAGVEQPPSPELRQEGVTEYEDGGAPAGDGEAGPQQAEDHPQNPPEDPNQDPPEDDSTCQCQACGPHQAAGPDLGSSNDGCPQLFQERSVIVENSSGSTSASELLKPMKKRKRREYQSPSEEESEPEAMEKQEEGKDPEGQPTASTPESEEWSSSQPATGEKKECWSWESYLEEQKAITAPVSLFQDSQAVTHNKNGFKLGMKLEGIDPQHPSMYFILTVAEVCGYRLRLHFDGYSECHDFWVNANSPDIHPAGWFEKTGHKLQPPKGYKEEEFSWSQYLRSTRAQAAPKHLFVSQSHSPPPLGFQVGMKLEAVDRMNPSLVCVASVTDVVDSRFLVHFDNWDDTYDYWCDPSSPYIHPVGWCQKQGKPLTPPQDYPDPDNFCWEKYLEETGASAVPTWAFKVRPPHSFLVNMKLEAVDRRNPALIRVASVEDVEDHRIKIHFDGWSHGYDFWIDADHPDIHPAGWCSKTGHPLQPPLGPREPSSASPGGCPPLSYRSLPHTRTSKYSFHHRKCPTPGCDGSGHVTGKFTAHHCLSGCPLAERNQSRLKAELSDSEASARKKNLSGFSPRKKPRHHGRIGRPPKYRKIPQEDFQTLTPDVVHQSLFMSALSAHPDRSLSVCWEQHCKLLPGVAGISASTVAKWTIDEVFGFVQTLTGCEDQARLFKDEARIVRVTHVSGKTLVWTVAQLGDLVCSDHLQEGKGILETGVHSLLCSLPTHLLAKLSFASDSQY
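L3MBTL1 50 nM + b-AHA-H3(1-15)K9me1 75 nM, 30 min RT; compound added, 30 min RT; streptavidin donor/Ni-chelate acceptor beads 10 ug/mL each final, 30 min RT dark; AlphaScreen read.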
JMJD2A Tudor: qHTS Assay for Inhibitors of JMJD2A-Tudor Domain. AlphaScreen JMJD2A-Tudor / H3K4me3 peptide binding. AID 504339, 2011. Lysine-specific demethylase 4A (Homo sapiens), O75164. 390,000 compounds, 4.4% hits. Potency, µM (top dose mostly 114 µM), hits mostly inhibitors; also: nearly all actives have a fitted effect of over 50% in size
Hits are given with their value; i = inactive; ? = inconclusive; nt = not tested or not shown; [ ] = another dose, or the depositor's remark. Unless noted, calls follow the shape of the dose curve; as a rule, active = well fitted inhibition curve with a large enough effect; inconclusive = small, poorly fitted or top-dose-only effect; inactive = no such curve, though single readings can be large or run the other way.

SMILES	G9a inh	PI5P4Ka inh	BAZ2B inh	HP1b binding inh	L3MBTL1 block	JMJD2A Tudor
O=C(CCNc1ccccc1)c1cccc([N+](=O)[O-])c1	18µM	nt	?	i	i	?
CN(C)c1ccc(C(c2ccc(N(C)C)cc2)c2ccc([N+](=O)[O-])cc2)cc1	5µM	i	6.3µM	8.9µM	28µM	10µM
O=[N+]([O-])c1cccc(S(=O)(=O)Nc2cccc(-c3ccc(N4CCOCC4)nn3)c2)c1	10µM	i	i	i	i	i
Oc1c(C(c2ccccc2F)N2CCCCC2)sc2nc(-c3ccco3)nn12 (stereo not drawn)	i	nt	i	i	nt	i
Cc1ccn2cc(-c3ccc(O)c(O)c3)nc2c1	8.91µM	i	70.8µM	?	nt	39.8µM
CCCS(=O)(=O)c1c(S(=O)(=O)CCC)c2cc(C(C)(C)C)ccn2c1C(=O)c1ccc(C)cc1	?	nt	i	i	nt	i
COc1ccc(OC)c(-c2noc(CSc3nnc(Cc4ccccc4)n3-c3cccc(C)c3)n2)c1	i	nt	i	i	nt	i
COc1ccc(C(=O)N/C(=C\c2cn(C)c3ccccc23)C(=O)NCCN2CCOCC2)cc1OC	50µM	i	?	i	nt	i
Cc1cc(-c2ccccc2C(=O)O)on1	i	i	i	i	i	i
Cn1cc(CN2CCN(c3ncccn3)CC2)c(-c2cccc(Cl)c2)n1	i	i	i	i	i	i
COc1ccc(NC(=S)NC(NC(=O)c2cccc3ccccc23)C(Cl)(Cl)Cl)c([N+](=O)[O-])c1 (stereo not drawn)	45µM	nt	?	i	nt	?
COC(=O)CNC(c1ccccc1)c1cc(Br)ccc1NC(=O)CCN1CCOCC1 (stereo not drawn)	3.16µM	i	i	i	i	i
CC(C)(C)C(=O)CNCC(=O)C(C)(C)C	40µM	i	i	i	i	i
Cc1cccc(NC(=O)c2ccc(NCCO)c([N+](=O)[O-])c2)n1	i	i	89.1µM	i	nt	i
O=C(Cc1ccccc1)NCCS(=O)(=O)N1CCN(c2ccccc2)CC1	50.1µM	i	i	i	i	i
CCOc1ccc(NC(=O)CC2C(=O)N(c3cccc(C)c3)C(=O)N2CCC2=CCCCC2)cc1 (stereo not drawn)	i	nt	i	i	nt	?
CC1CCCCC1NC(=O)C1Cc2ccccc2CN1S(C)(=O)=O (stereo not drawn)	i[12.7 µM]	i	i	i	i	i
CCOC(=O)C1=C(C)N=c2s/c(=C/c3ccco3)c(=O)n2C1c1cccc(OC)c1 (stereo not drawn)	16µM	i	10µM	?	?	?
Cc1ccc(NC2CCCN(C(=O)c3ccoc3)C2)cc1C (stereo not drawn)	79.4µM	i	?	i	nt	i
Cc1ccc2c(=O)c(C(=O)c3ccc(F)cc3)cn(CC(=O)Nc3ccc4c(c3)OCCO4)c2n1	i	nt	i	i	nt	i
Cc1ccc(NC(=S)Nn2cnnc2)cc1	2.8µM	i	?	i	i	?
CC(=O)/C(=N\Nc1ccccc1)Sc1nnc(-c2ccccc2)n1-c1ccccc1	10µM	i	i	i	i	32µM
CC(=O)c1cccc(N=Cc2c(O)c3ccccc3oc2=O)c1	i	i	i	i	nt	i
O=C(N/N=C/c1cc([N+](=O)[O-])ccc1O)C1C2CCCCC21 (stereo not drawn)	?	nt	45µM	nt	i	nt
Cc1nc2cc3nc(C)sc3cc2s1	7.08µM	i	i	?	i	i
SMILES	G9a inh	PI5P4Ka inh	BAZ2B inh	HP1b binding inh	L3MBTL1 block	JMJD2A Tudor
O=C(Cc1c[nH]c2ccccc12)Nc1cccc(S(=O)(=O)N2CCCCC2)c1	45µM	nt	?	nt	i	nt
O=C(/C=C/c1ccco1)Nc1ccccc1N1CCCC1	44.7µM	i	?	i	i	?
CCc1ccc(NC(=O)C2CCC(CNS(=O)(=O)c3ccc4c(c3)C(C)(C)C(=O)N4C)CC2)cc1 (stereo not drawn)	i	nt	i	i	nt	i
Cc1ccc(-c2onc(C)c2C)cc1S(=O)(=O)NCc1ccc(N(C)C)cc1	11µM	nt	35µM	?	nt	40µM
CC1(C)CC(=O)C(C(c2cccc([N+](=O)[O-])c2)C2C(=O)CC(C)(C)CC2=O)C(=O)C1	i	i	i	i	i	i
C=C1N[C@]2(C(=O)COC(C)=O)[C@@H](C[C@H]3[C@@H]4CCC5=CC(=O)C=C[C@]5(C)[C@H]4[C@@H](O)C[C@@]32C)O1	i[12.7 µM]	nt	nt	nt	nt	nt
CCCCNC(=O)CSc1nc2ccccc2nc1Cc1ccccc1	i	nt	i	i	nt	i
COc1ccc(OC)c(NC(=O)N2CCCc3ccccc32)c1	nt	i	?	i	nt	i
Cc1nc(C)c(C(=O)OCC(=O)NCCc2ccc(S(N)(=O)=O)cc2)s1	i[12.7 µM]	i	i	i	i	i
Cn1cccc1-c1cc(C(=O)O)[nH]n1	50.1µM	nt	?	i	i	i
Cc1sc(/N=C/c2c(O)ccc3ccccc23)c(C#N)c1C	10µM	nt	i	nt	nt	nt
CC1(C)CC(=O)C(/C=N/c2ncccc2C(=O)O)=C(O)C1	50µM	i	i	i	nt	i
COc1ccc(C2/C(=C(/O)c3ccc4c(c3)CC(C)O4)C(=O)C(=O)N2CCCN2CCOCC2)cc1 (stereo not drawn)	45µM	i	i	i	nt	?
COc1cn(CC(=O)Nc2cc(C)ccc2C)c(CN2CCCCC2)cc1=O	i	nt	i	i	nt	i
N#CC(C#N)=C1c2cc(S(=O)(=O)NCCO)ccc2-c2ccc(S(=O)(=O)NCCO)cc21	nt	i	i	i	nt	i
CCc1ccc(-n2nc(C)c3c(C)cc(=O)n(CC(=O)N(CC)Cc4ccccc4)c32)cc1	i	nt	i	i	nt	i
Nc1nc(Cl)nc2c1ncn2[C@@H]1O[C@H](COP(=O)(O)OP(=O)(O)OP(=O)(O)O)[C@@H](O)[C@H]1O	26.7µM	nt	nt	nt	nt	nt
CCCCCCCCCCCCCCCCOCC(CO)OC(C)=O (stereo not drawn)	i	nt	nt	nt	nt	nt
COc1cccc(NC(=S)/C(=C(\[O-])c2ccc(OC(F)F)cc2)[n+]2ccccc2)c1	18µM	i	i	i	i	i
Cc1ccc(-n2ncc(C(=O)N3CCC(c4ccccc4)C3)c2C2CCN(C(=O)OC(C)(C)C)CC2)cc1 (stereo not drawn)	i	nt	i	i	nt	?
CCn1c(C)c(C2=CCN(S(=O)(=O)c3ccccc3)CC2)c2ccccc21	40µM	i	?	?	i	?
CCc1ccc(NC(=O)Cn2c(=O)n(CCCCC(=O)NCc3ccc4c(c3)OCO4)c(=O)c3ccccc32)cc1	i	nt	i	i	nt	i
NC(=O)C1CCN(c2oc(-c3ccc(F)cc3)nc2S(=O)(=O)c2ccccc2)CC1	i[12.7 µM]	i	i	i	i	i
O=C(/C=C/c1ccco1)NC(=S)Nc1cc(C(F)(F)F)ccc1N1CCOCC1	i	i	i	i	i	i
Cc1c(C(=O)Nc2ccc(-c3nnc4n3CCCCC4)cc2)oc2c1ccc1ccccc12	50.1µM	i	i	i	i	?
COc1ccccc1Nc1nc(-c2c(C)nc3ncccn23)cs1	?	i	?	?	i	i
